# Where a name gives a salt, the structure may show the parent alone.
# Test system: Saccharomyces cerevisiae BY4741 SeMeCo community
# Assay: z-score of subpopulation abundance vs DMSO median, subpopulation auxotrophic for LU; higher = larger share of this subpopulation than in DMSO controls
# Details: 10 µM; 24 h; SM minimal medium; subpopulation (auxotrophy): LU
# Outline: (§1)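 Subpopulation abundance was reported as a z-score against the median of vehicle wells. The Saccharomyces cerevisiae BY4741 community, carrying four plasmids that each restored one auxotrophy and encoded a distinct fluorescent protein, was grown 24 h in minimal SM medium in 384-well plates holding library drugs at 10 µM final. Cells were paraformaldehyde-fixed and imaged by automated confocal microscopy, with single-auxotroph fluorescent strains used for thresholds and autofluorescence correction.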
row,SMILES,z-score of subpopulation abundance
1,CC(C)Cc1ccc(C(C)C(=O)O)cc1 (stereo unspecified) [Ibuprofen],-2.51
2,Fc1ccc(C(c2ccc(F)cc2)N2CCN(C/C=C/c3ccccc3)CC2)cc1 [Flunarizine 2HCl],0.52
3,COCCCN1CCC(NC(=O)c2cc(Cl)c(N)c3c2OCC3)CC1 [Prucalopride Succinate],0.16
4,CCCCOc1ccc(CC(=O)NO)cc1 [Bufexamac],-0.51
5,O=C(Nc1cc(Cl)cc(Cl)c1O)c1c(O)c(Cl)cc(Cl)c1Cl [Oxyclozanide],-0.32
6,CCC(=O)NS(=O)(=O)c1ccc(-c2c(-c3ccccc3)noc2C)cc1 [Parecoxib Sodium],0.31
7,CN(CCN1CCC(OC(=O)Nc2ccccc2-c2ccccc2)CC1)C(=O)c1ccc(CN2CCC(C(N)=O)CC2)cc1 [Revefenacin],0.12
8,Cc1nnc(NS(=O)(=O)c2ccc(N)cc2)s1 [Sulfamethizole],-0.31
9,CC1=CC[C@@](O)(C(C)C)CC1 [Terpinen-4-ol],0.74
10,Cn1c([N+](=O)[O-])cnc1COC(N)=O [Ronidazole],-0.22
11,COc1ccc(Cl)cc1C(=O)NCCc1ccc(S(=O)(=O)NC(=O)NC2CCCCC2)cc1 [Glyburide (Glibenclamide)],-0.07
12,O=C(Nc1c(Cl)cncc1Cl)c1ccc(OC(F)F)c(OCC2CC2)c1 [Roflumilast],0.34
13,CN(C)CCC=C1c2ccccc2C(C)(C)c2ccccc21 [Melitracen hydrochloride],-0.8
14,COc1cc(Cc2cnc(N)nc2N)cc(OC)c1OC [Trimethoprim],0.14
15,CC(C)c1c(C(=O)Nc2ccccc2)c(-c2ccccc2)c(-c2ccc(F)cc2)n1CC[C@@H](O)C[C@@H](O)CC(=O)O [Atorvastatin],1.58
16,COCCOC(=O)C1=C(C)NC(C)=C(C(=O)OC(C)C)C1c1cccc([N+](=O)[O-])c1 (stereo unspecified) [Nimodipine],-0.12
17,CCOC(=O)C1=C(C)NC(C)=C(C(=O)OC)C1c1cccc([N+](=O)[O-])c1 (stereo unspecified) [Nitrendipine],-0.48
18,CC(C)n1c(/C=C/C(O)CC(O)CC(=O)O)c(-c2ccc(F)cc2)c2ccccc21 (stereo unspecified) [Fluvastatin Sodium],1.08
19,CCCN[C@H]1CCc2nc(N)sc2C1 [Pramipexole dihydrochloride],-0.61
20,Cc1cc(C)nc(NS(=O)(=O)c2ccc(N)cc2)n1 [Sulfamethazine],-0.83
21,CC[C@H](C)C(=O)O[C@H]1C[C@@H](C)C=C2C=C[C@H](C)[C@H](CC[C@@H]3C[C@@H](O)CC(=O)O3)[C@H]21 [Lovastatin],0.16
22,CN1[C@@H]2CC[C@H]1C[C@@H](OC(c1ccccc1)c1ccccc1)C2 [Benztropine mesylate],-0.21
23,NCC[C@H](O)C(=O)N[C@@H]1C[C@H](N)[C@@H](O[C@H]2O[C@H](CN)[C@@H](O)[C@H](O)[C@H]2O)[C@H](O)[C@H]1O[C@H]1O[C@H](CO)[C@@H](O)[C@H](N)[C@H]1O [Amikacin hydrate],-0.95
24,CO/N=C(\C(=O)N[C@@H]1C(=O)N2C(C(=O)O)=C(CSc3nc(C)c(CC(=O)O)s3)CS[C@H]12)c1csc(N)n1 [Cefodizime Sodium],0.22
25,COc1ccc2c3c1O[C@H]1C[C@@H](O)C=C[C@@]31CCN(C)C2 [Galanthamine],0.29
26,CC[C@H](C)C(=O)O[C@H]1CCC=C2C=C[C@H](C)[C@H](CC[C@@H]3C[C@@H](O)CC(=O)O3)[C@H]21 [Mevastatin],0.06
27,O=C(Cn1ccnc1[N+](=O)[O-])NCc1ccccc1 [Benznidazole],-0.43
28,CCN(Cc1ccncc1)C(=O)C(CO)c1ccccc1 (stereo unspecified) [Tropicamide],0.14

# Test system: Saccharomyces cerevisiae BY4741 SeMeCo community
# Assay: z-score of subpopulation abundance vs DMSO median, subpopulation auxotrophic for LM; higher = larger share of this subpopulation than in DMSO controls
# Details: 10 µM; 24 h; SM minimal medium; subpopulation (auxotrophy): LM
# Outline: as §1
row,SMILES,z-score of subpopulation abundance
1,CC(C)Cc1ccc(C(C)C(=O)O)cc1 (stereo unspecified) [Ibuprofen],-0.71
2,Fc1ccc(C(c2ccc(F)cc2)N2CCN(C/C=C/c3ccccc3)CC2)cc1 [Flunarizine 2HCl],1.5
3,COCCCN1CCC(NC(=O)c2cc(Cl)c(N)c3c2OCC3)CC1 [Prucalopride Succinate],-0.18
4,CCCCOc1ccc(CC(=O)NO)cc1 [Bufexamac],-1.36
5,NCC[C@H](O)C(=O)N[C@@H]1C[C@H](N)[C@@H](O[C@H]2O[C@H](CN)[C@@H](O)[C@H](O)[C@H]2O)[C@H](O)[C@H]1O[C@H]1O[C@H](CO)[C@@H](O)[C@H](N)[C@H]1O [Amikacin disulfate],-0.17
6,O=C(Nc1cc(Cl)cc(Cl)c1O)c1c(O)c(Cl)cc(Cl)c1Cl [Oxyclozanide],-0.51
7,CCC(=O)NS(=O)(=O)c1ccc(-c2c(-c3ccccc3)noc2C)cc1 [Parecoxib Sodium],1
8,CN(CCN1CCC(OC(=O)Nc2ccccc2-c2ccccc2)CC1)C(=O)c1ccc(CN2CCC(C(N)=O)CC2)cc1 [Revefenacin],0.16
9,Cc1nnc(NS(=O)(=O)c2ccc(N)cc2)s1 [Sulfamethizole],-0.01
10,CC1=CC[C@@](O)(C(C)C)CC1 [Terpinen-4-ol],-0.03
11,CS(=O)(=O)c1ccc([C@@H](O)[C@@H](CF)NC(=O)C(Cl)Cl)cc1 [Florfenicol],-0.75
12,Cn1c([N+](=O)[O-])cnc1COC(N)=O [Ronidazole],-0.82
13,COc1ccc(Cl)cc1C(=O)NCCc1ccc(S(=O)(=O)NC(=O)NC2CCCCC2)cc1 [Glyburide (Glibenclamide)],1.74
14,O=C(Nc1c(Cl)cncc1Cl)c1ccc(OC(F)F)c(OCC2CC2)c1 [Roflumilast],-0.1
15,CCN(CC)CCOc1ccc2c(c1)C(=O)c1cc(OCCN(CC)CC)ccc1-2 [Tilorone dihydrochloride],-0.86
16,CN(C)[C@@H](CCOc1cccc2ccccc12)c1ccccc1 [Dapoxetine HCl],0.47
17,CN(C)CCC=C1c2ccccc2C(C)(C)c2ccccc21 [Melitracen hydrochloride],-0.58
18,COc1cc(Cc2cnc(N)nc2N)cc(OC)c1OC [Trimethoprim],-0.07
19,OCCN1CCN(CCCN2c3ccccc3Sc3ccc(C(F)(F)F)cc32)CC1 [Fluphenazine dihydrochloride],0.55

row,SMILES,z-score of subpopulation abundance
1,CC(C)c1c(C(=O)Nc2ccccc2)c(-c2ccccc2)c(-c2ccc(F)cc2)n1CC[C@@H](O)C[C@@H](O)CC(=O)O [Atorvastatin],-0.19
2,COc1ccc(C2CNC(=O)C2)cc1OC1CCCC1 (stereo unspecified) [Rolipram],0.28
3,NNc1nncc2ccccc12 [Hydralazine HCl],-0.56
4,COCCOC(=O)C1=C(C)NC(C)=C(C(=O)OC(C)C)C1c1cccc([N+](=O)[O-])c1 (stereo unspecified) [Nimodipine],-0.2
5,CCOC(=O)C1=C(C)NC(C)=C(C(=O)OC)C1c1cccc([N+](=O)[O-])c1 (stereo unspecified) [Nitrendipine],-1.23
6,CC(C)n1c(/C=C/C(O)CC(O)CC(=O)O)c(-c2ccc(F)cc2)c2ccccc21 (stereo unspecified) [Fluvastatin Sodium],-0.26
7,CCCN[C@H]1CCc2nc(N)sc2C1 [Pramipexole dihydrochloride],-0.39
8,Cc1cc(C)nc(NS(=O)(=O)c2ccc(N)cc2)n1 [Sulfamethazine],0.84
9,CC[C@H](C)C(=O)O[C@H]1C[C@@H](C)C=C2C=C[C@H](C)[C@H](CC[C@@H]3C[C@@H](O)CC(=O)O3)[C@H]21 [Lovastatin],-0.13
10,CN1[C@@H]2CC[C@H]1C[C@@H](OC(c1ccccc1)c1ccccc1)C2 [Benztropine mesylate],0.22
11,CO/N=C(\C(=O)N[C@@H]1C(=O)N2C(C(=O)O)=C(CSc3nnnn3C)CS[C@H]12)c1csc(N)n1 [Cefmenoxime hydrochloride],0.27
12,NCC[C@H](O)C(=O)N[C@@H]1C[C@H](N)[C@@H](O[C@H]2O[C@H](CN)[C@@H](O)[C@H](O)[C@H]2O)[C@H](O)[C@H]1O[C@H]1O[C@H](CO)[C@@H](O)[C@H](N)[C@H]1O [Amikacin hydrate],0.15
13,CO/N=C(\C(=O)N[C@@H]1C(=O)N2C(C(=O)O)=C(CSc3nc(C)c(CC(=O)O)s3)CS[C@H]12)c1csc(N)n1 [Cefodizime Sodium],-1.04
14,COc1ccc2c3c1O[C@H]1C[C@@H](O)C=C[C@@]31CCN(C)C2 [Galanthamine],0.45
15,CC[C@H](C)C(=O)O[C@H]1CCC=C2C=C[C@H](C)[C@H](CC[C@@H]3C[C@@H](O)CC(=O)O3)[C@H]21 [Mevastatin],-0.31
16,CN1CCN(CCCN2c3ccccc3Sc3ccc(C(F)(F)F)cc32)CC1 [Trifluoperazine 2HCl],-0.04
17,C[C@]12CC[C@@H]3c4ccc(OS(=O)(=O)O)cc4CC[C@H]3[C@@H]1CCC2=O [Estropipate],-0.33
18,O=C(Cn1ccnc1[N+](=O)[O-])NCc1ccccc1 [Benznidazole],0.19
19,CCN(Cc1ccncc1)C(=O)C(CO)c1ccccc1 (stereo unspecified) [Tropicamide],0.83

# — the supplement of paper PMC8975748
